According to paper PMC12864922, “TDP-43 directly inhibits mRNA accumulation in neurites through modulation of mRNA stability”:
Whole data set: some 9,900 sequences, median “r (bound/input frequency ratio)” near 0.7, cut for the highest 2% near 6.5. This is one part of a sample in which the highest values are shown more often than they occur.

B1: ENSMUSG00000028439.351|Fam219a (ssRNA)
RNA: GGGAGUUCUACAGUCCGACGAUCGCUUCGAUAUCCGCAUGCUACCCCCCACCGCAUCCCCACUGGGCUCUUUGACUCACCCUUCUAGAACAUGGGUGCCUCCUCUCUUUAGACUGCUGCCUUUGCCUCUGACUUCCUGUGGGAUUGAGAGCCAAGGGCCAGUGCCCUUGUGAGCGCACUAGUUCCGAAGCAGGCAAGGGCAUUAGGUGGUAUAUACAUAGCGGGUAGGGGUAGGAAGCUGGCAGCCUGCAGCUUCCAAGUCCAAGGAGAGCACACAGUUCCCUCCUUCCCUGCCUGGAAGUUGCUCUUGCGGUCGCACUAGUGUGGAAUUCUCGGGUGUCAAGG
B2: ENSMUSG00000061578.187|Ksr2 (ssRNA)
RNA: GGGAGUUCUACAGUCCGACGAUCGCUUCGAUAUCCGCAUGCUAUUGUGCACACUCAGCACCCCAUCUUCCAAGCCUUUCUUCAUCCCCCACCUUCUUUUGGGAAGGGGUGGCACAGAGUGAAUGGGAAGGAGAGCCCUGAGGUCACUGGUCCACAUGCCCAAAGCCAUGCCCCCCAGUGAUCAGACCUGACACAAGAGGCAAAGCUGUCCCUAAGCAGAGAAUUAGCAGGGUUAGCCAGACAGCAAAAUCCAUGUAAACAUACAAAACCACCCCCCCUUUUUGAGUGGCCCUAUUGGAUGUACCUCUUGCGGUCGCACUAGUGUGGAAUUCUCGGGUGUCAAGG
B3: ENSMUSG00000029028.44|Lrrc47 (ssRNA)
RNA: GGGAGUUCUACAGUCCGACGAUCGCUUCGAUAUCCGCAUGCUAUAGGUGUCUGUGUGGGUGUGCUAGGUGUCUGUAUAGGUGUGGGUGUGCUGUAGAUGUCUGUGUAGGUAUGGGUGUGCUGUAGAUCUUUGUAGGUGUAGGUAUGCUGUAGGUAUCUGGGUGUGGGUAUGCUGUAGAUGUCUGUGUAGGUGUGGAUAUGCUGUAGGUAUCUGGGUGUGCUGUAGGUGUCUGUGUGGGUGUGGGUGUGCUGUGGGUGUCUGUGUGGGUGUGCUGUAGGUGUCUGUAGGUGUGGGUAUGCUGCACUCUUGCGGUCGCACUAGUGUGGAAUUCUCGGGUGUCAAGG
B4: ENSMUSG00000029028.20|Lrrc47 (ssRNA)
RNA: GGGAGUUCUACAGUCCGACGAUCGCUUCGAUAUCCGCAUGCUAUGUGGGUGUGCUGUAGGUGUCUGUGUGGGUGUGGGUGUGCUGUAGGUGUCUGUGUGGGUGUGGGUGUGCUAUAGGUAUCUGUGGGUGUGCUGUAGGUGUCUGUGUGGGUGUGCUGUAGGUGUCUGUGUAGGUGUGGGUGUGCUGUAGGUGUCUGUGUGGGUGUGCUAGGUGUCUGUAUAGGUGUGGGUGUGCUGUAGAUGUCUGUGUAGGUAUGGGUGUGCUGUAGAUCUUUGUAGGUGUAGGUAUGCUGUAGGUAUCUGCUCUUGCGGUCGCACUAGUGUGGAAUUCUCGGGUGUCAAGG
B5: ENSMUSG00000029028.21|Lrrc47 (ssRNA)
RNA: GGGAGUUCUACAGUCCGACGAUCGCUUCGAUAUCCGCAUGCUAUGUGCUGUAGGUGUCUGUGUGGGUGUGGGUGUGCUGUAGGUGUCUGUGUGGGUGUGGGUGUGCUAUAGGUAUCUGUGGGUGUGCUGUAGGUGUCUGUGUGGGUGUGCUGUAGGUGUCUGUGUAGGUGUGGGUGUGCUGUAGGUGUCUGUGUGGGUGUGCUAGGUGUCUGUAUAGGUGUGGGUGUGCUGUAGAUGUCUGUGUAGGUAUGGGUGUGCUGUAGAUCUUUGUAGGUGUAGGUAUGCUGUAGGUAUCUGGGUGUGCUCUUGCGGUCGCACUAGUGUGGAAUUCUCGGGUGUCAAGG
B6: ENSMUSG00000029028.67|Lrrc47 (ssRNA)
RNA: GGGAGUUCUACAGUCCGACGAUCGCUUCGAUAUCCGCAUGCUACUGUGUAGGUGUGGAUAUGCUGUAGGUAUCUGGGUGUGCUGUAGGUGUCUGUGUGGGUGUGGGUGUGCUGUGGGUGUCUGUGUGGGUGUGCUGUAGGUGUCUGUAGGUGUGGGUAUGCUGCAGGUGUGGGUGUGCUGUAGAUCUCUAUAGGUGUGGGUGUGCUGUAGGGGUCUGUGUGGGUAUAGGUGUGGGUGUGCUGUAGAUUCUGUGUAACUGGUUCUUUGCUGUUUCUCUGGGUGUUUUAAGGUGUCUGCUUUUGUCUCUUGCGGUCGCACUAGUGUGGAAUUCUCGGGUGUCAAGG
B7: ENSMUSG00000029028.19|Lrrc47 (ssRNA)
RNA: GGGAGUUCUACAGUCCGACGAUCGCUUCGAUAUCCGCAUGCUAUGUAGGUGUGGGUGUGCUGUAGGUGUCUGUGUGGGUGUGGGUGUGCUGUAGGUGUCUGUGUGGGUGUGGGUGUGCUAUAGGUAUCUGUGGGUGUGCUGUAGGUGUCUGUGUGGGUGUGCUGUAGGUGUCUGUGUAGGUGUGGGUGUGCUGUAGGUGUCUGUGUGGGUGUGCUAGGUGUCUGUAUAGGUGUGGGUGUGCUGUAGAUGUCUGUGUAGGUAUGGGUGUGCUGUAGAUCUUUGUAGGUGUAGGUAUGCUGUAGGCUCUUGCGGUCGCACUAGUGUGGAAUUCUCGGGUGUCAAGG
B8: ENSMUSG00000029028.28|Lrrc47 (ssRNA)
RNA: GGGAGUUCUACAGUCCGACGAUCGCUUCGAUAUCCGCAUGCUAUCUGUGUGGGUGUGGGUGUGCUAUAGGUAUCUGUGGGUGUGCUGUAGGUGUCUGUGUGGGUGUGCUGUAGGUGUCUGUGUAGGUGUGGGUGUGCUGUAGGUGUCUGUGUGGGUGUGCUAGGUGUCUGUAUAGGUGUGGGUGUGCUGUAGAUGUCUGUGUAGGUAUGGGUGUGCUGUAGAUCUUUGUAGGUGUAGGUAUGCUGUAGGUAUCUGGGUGUGGGUAUGCUGUAGAUGUCUGUGUAGGUGUGGAUAUGCUGUAGGCUCUUGCGGUCGCACUAGUGUGGAAUUCUCGGGUGUCAAGG
B9: ENSMUSG00000029028.66|Lrrc47 (ssRNA)
RNA: GGGAGUUCUACAGUCCGACGAUCGCUUCGAUAUCCGCAUGCUAAGAUGUCUGUGUAGGUGUGGAUAUGCUGUAGGUAUCUGGGUGUGCUGUAGGUGUCUGUGUGGGUGUGGGUGUGCUGUGGGUGUCUGUGUGGGUGUGCUGUAGGUGUCUGUAGGUGUGGGUAUGCUGCAGGUGUGGGUGUGCUGUAGAUCUCUAUAGGUGUGGGUGUGCUGUAGGGGUCUGUGUGGGUAUAGGUGUGGGUGUGCUGUAGAUUCUGUGUAACUGGUUCUUUGCUGUUUCUCUGGGUGUUUUAAGGUGUCUGCCUCUUGCGGUCGCACUAGUGUGGAAUUCUCGGGUGUCAAGG
B10: ENSMUSG00000029028.38|Lrrc47 (ssRNA)
RNA: GGGAGUUCUACAGUCCGACGAUCGCUUCGAUAUCCGCAUGCUAUGUGCUGUAGGUGUCUGUGUAGGUGUGGGUGUGCUGUAGGUGUCUGUGUGGGUGUGCUAGGUGUCUGUAUAGGUGUGGGUGUGCUGUAGAUGUCUGUGUAGGUAUGGGUGUGCUGUAGAUCUUUGUAGGUGUAGGUAUGCUGUAGGUAUCUGGGUGUGGGUAUGCUGUAGAUGUCUGUGUAGGUGUGGAUAUGCUGUAGGUAUCUGGGUGUGCUGUAGGUGUCUGUGUGGGUGUGGGUGUGCUGUGGGUGUCUGUGUGGGCUCUUGCGGUCGCACUAGUGUGGAAUUCUCGGGUGUCAAGG
B11: ENSMUSG00000029028.68|Lrrc47 (ssRNA)
RNA: GGGAGUUCUACAGUCCGACGAUCGCUUCGAUAUCCGCAUGCUAAGGUGUGGAUAUGCUGUAGGUAUCUGGGUGUGCUGUAGGUGUCUGUGUGGGUGUGGGUGUGCUGUGGGUGUCUGUGUGGGUGUGCUGUAGGUGUCUGUAGGUGUGGGUAUGCUGCAGGUGUGGGUGUGCUGUAGAUCUCUAUAGGUGUGGGUGUGCUGUAGGGGUCUGUGUGGGUAUAGGUGUGGGUGUGCUGUAGAUUCUGUGUAACUGGUUCUUUGCUGUUUCUCUGGGUGUUUUAAGGUGUCUGCUUUUGUCCAGGUCUCUUGCGGUCGCACUAGUGUGGAAUUCUCGGGUGUCAAGG

Target: TDP-43 (Homo sapiens, UniProt Q13148 1-414)
Sequence (Q13148 whole entry): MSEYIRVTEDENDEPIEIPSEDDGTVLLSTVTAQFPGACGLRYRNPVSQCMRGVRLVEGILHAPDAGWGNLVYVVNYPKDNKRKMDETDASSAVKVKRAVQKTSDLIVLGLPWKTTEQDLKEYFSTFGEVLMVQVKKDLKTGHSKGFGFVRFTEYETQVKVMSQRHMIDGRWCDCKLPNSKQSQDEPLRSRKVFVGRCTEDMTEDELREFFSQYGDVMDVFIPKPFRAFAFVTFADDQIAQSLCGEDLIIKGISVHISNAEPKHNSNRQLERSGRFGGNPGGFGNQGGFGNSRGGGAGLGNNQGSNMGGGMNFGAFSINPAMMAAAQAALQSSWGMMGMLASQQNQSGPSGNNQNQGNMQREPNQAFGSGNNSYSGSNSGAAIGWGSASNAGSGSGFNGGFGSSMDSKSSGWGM
Test: RNA Bind-n-Seq with designed 260-mer pool; 25 mM Tris-HCl, 150 mM KCl, 3 mM MgCl2, BSA (printed 500 mg/mL), 20 units/mL SUPERase IN; pH not stated; 500 nM RNA pool, 1 h, 4 C; TDP-43 5, 50, 500 nM; high values mean tight binding
Settings: protein: recombinant; tags: SBP (GST cleaved off with PreScission; pGEX-GST-SBP)
Procedure, shortened: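 Duplicate measurements used two independent batches of recombinant SBP-tagged TDP-43, which was captured on streptavidin beads at 5, 50 or 500 nM. The beads were incubated with 500 nM of an in vitro-transcribed 260-nt 3′ UTR oligo pool for 1 h at 4 °C in 25 mM Tris-HCl, 150 mM KCl, 3 mM MgCl2, BSA and SUPERase IN. After washing, biotin elution, reverse transcription, PCR amplification and sequencing, binding was expressed as R: each oligo's normalized read abundance in the bound sample over its abundance in input.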

Binder | binding signal
B1 | 0.423 R (bound/input frequency ratio)
B2 | 0.56 R (bound/input frequency ratio)
B3 | 6.44 R (bound/input frequency ratio)
B4 | 5.01 R (bound/input frequency ratio)
B5 | 5.32 R (bound/input frequency ratio)
B6 | 6.13 R (bound/input frequency ratio)
B7 | 6.81 R (bound/input frequency ratio)
B8 | 6.68 R (bound/input frequency ratio)
B9 | 4.75 R (bound/input frequency ratio)
B10 | 5.89 R (bound/input frequency ratio)
B11 | 7.46 R (bound/input frequency ratio)
